In general, AC50 refers to the concentration at which the activity in the assay is half-maximal.

Values joined by “and” are separate entries in the source; they are usually repeats but may differ in a detail not shown here. Identical values can stand only once. The source holds several records for some structures; these can differ, active in one and inactive in another. Active and inactive are the calls of the source. How the source made its calls: active means hit-call score of the fitted dose curve at least 0.9, where 1 is the maximum; inactive means score below 0.9.

The nature of the first assay: APR_HepG2_CellLoss_72hr: Apredica 72-hour HepG2 Assay for Cell Loss (AID 2282915). Particulars: high-content imaging. In a few lines: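 HepG2 cells exposed 72 h to compound at 0.39–200 uM (10 concentrations, duplicate) in 0.5% DMSO. Fixed with 3.7% formaldehyde and Hoechst 33342-stained. Imaged at 20x; nuclear count gives cell number, fitted bidirectionally versus DMSO.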
On to `O=C(O)COc1nc(Cl)c(Cl)cc1Cl`, for which the compound was classed as inactive.

With `CC(C)(C)c1ccc(CSc2cnn(C(C)(C)C)c(=O)c2Cl)cc1`, the AC50 was 8.33 µM (active).

With `COC(=O)C(C)Oc1ccc(Oc2ccc(Cl)cc2Cl)cc1` (centres undefined), the outcome was inactive.

For `CCOC(=O)C(Cl)Cc1cc(-n2nc(C)n(C(F)F)c2=O)c(F)cc1Cl` (centres undefined), the result was inactive.

`CC1=C(C(=O)Nc2ccccc2)SCCO1`: the compound was classed as inactive.

Turning to `COc1cnc(OC)n2nc(NS(=O)(=O)c3c(OCC(F)F)cccc3C(F)(F)F)nc12`, the compound was classed as inactive.

Turning to `CCOC(=O)CC(SP(=S)(OC)OC)C(=O)OCC` (centres undefined), the AC50 is 109 µM (active).

As to `CC(C)Oc1cc(-n2nc(C(C)(C)C)oc2=O)c(Cl)cc1Cl`, the AC50 is 58.9 µM (active).

As for `N#CC(CCc1ccc(Cl)cc1)(Cn1cncn1)c1ccccc1` (centres undefined), the compound was called inactive.

`Cc1c(F)c(F)c(COC(=O)C2C(/C=C(\Cl)C(F)(F)F)C2(C)C)c(F)c1F` (centres undefined): the compound was called inactive.

Regarding `COc1nc(C)nc(NC(=O)NS(=O)(=O)c2ccccc2Cl)n1`, the compound was classed as inactive.

As for `CCCCNC(=O)n1c(NC(=O)OC)nc2ccccc21`, the AC50 is 8.47 µM (active).

As for `COC(=O)c1ccccc1C(=O)OC`, the call was inactive.

As for `COP(=S)(OC)Oc1nc(Cl)c(Cl)cc1Cl`, the AC50 is 151 µM (active).

For `Cc1cc(Cl)ccc1OCC(=O)O`, the call was inactive.

For the compound `CON(C)C(=O)Nc1ccc(Cl)c(Cl)c1`, the call was inactive.

For the compound `COc1ccc(C(c2ccc(OC)cc2)C(Cl)(Cl)Cl)cc1`, the AC50 was 72.7 µM (active).

With `CCNc1nc(Cl)nc(NCC)n1`, the outcome was inactive.

Consider `CCCN(CCC)c1c([N+](=O)[O-])cc(S(N)(=O)=O)cc1[N+](=O)[O-]`, for which the AC50 is 38.6 µM (active) and 39.2 µM (active) and 46.7 µM (active); the compound was called inactive.

For the compound `CC(Oc1ccc(Cl)cc1Cl)C(=O)O` (centres undefined), the compound was classed as inactive.

Consider `CN(C)C(=S)SSC(=S)N(C)C`, for which the AC50 is 0.153 µM (active).

For `CCON=C(CC)C1=C(O)CC(c2c(C)cc(C)cc2C)CC1=O` (centres undefined), the call was inactive.

Turning to `CS/C(C)=N/OC(=O)N(C)SN(C)C(=O)O/N=C(\C)SC`, the compound was called inactive.

As to `CCCCNC(=O)OCC#CI`, the AC50 is 1.45 µM (active) and 7.9 µM (active).

With `C=CCC1=C(C)[C@@H](OC(=O)[C@@H]2[C@@H](C=C(C)C)C2(C)C)CC1=O`, the AC50 was 102 µM (active).

A short description of the next assay: APR_HepG2_P-H2AX_72hr: Apredica 72-hour HepG2 Assay for H2AX Phosphorylation (AID 2282916).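 Further: phospho-histone H2A.x immunostain intensity per cell marking DNA damage.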 Particulars: imaging, actives raise or lower the signal. In a few lines: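 HepG2; cpd 0.39–200 uM ×10 conc, duplicates; 0.5% DMSO; 72 hr. Fix 3.7% formaldehyde 30 min RT, 0.5% Triton X-100 10 min. Anti-phospho-H2A.x 1:200 + Hoechst 2 ug/mL, 60 min RT; ArrayScan imaging.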
Turning to `O=C(O)COc1nc(Cl)c(Cl)cc1Cl`, the outcome was inactive.

Take `CC(C)(C)c1ccc(CSc2cnn(C(C)(C)C)c(=O)c2Cl)cc1`: the compound was classed as inactive.

Turning to `COC(=O)C(C)Oc1ccc(Oc2ccc(Cl)cc2Cl)cc1` (centres undefined), the call was inactive.

`CCOC(=O)C(Cl)Cc1cc(-n2nc(C)n(C(F)F)c2=O)c(F)cc1Cl` (centres undefined): the call was inactive.

As for `CC1=C(C(=O)Nc2ccccc2)SCCO1`, the result was inactive.

Consider `COc1cnc(OC)n2nc(NS(=O)(=O)c3c(OCC(F)F)cccc3C(F)(F)F)nc12`, for which the outcome was inactive.

In the case of `CO/C=C(/C(=O)OC)c1ccccc1Oc1cc(Oc2ccccc2C#N)ncn1`, the AC50 was 53.2 µM (active) and 42.2 µM (active); the call was inactive.

With `CCOC(=O)CC(SP(=S)(OC)OC)C(=O)OCC` (centres undefined), the result was inactive.

For `CC(C)Oc1cc(-n2nc(C(C)(C)C)oc2=O)c(Cl)cc1Cl`, the AC50 was 82.2 µM (active).

On to `N#CC(CCc1ccc(Cl)cc1)(Cn1cncn1)c1ccccc1` (centres undefined), for which the compound was classed as inactive.

As to `Cc1c(F)c(F)c(COC(=O)C2C(/C=C(\Cl)C(F)(F)F)C2(C)C)c(F)c1F` (centres undefined), the compound was classed as inactive.

Turning to `COc1nc(C)nc(NC(=O)NS(=O)(=O)c2ccccc2Cl)n1`, the call was inactive.

As for `CCCCNC(=O)n1c(NC(=O)OC)nc2ccccc21`, the outcome was inactive.

Turning to `COC(=O)c1ccccc1C(=O)OC`, the compound was classed as inactive.

Turning to `COP(=S)(OC)Oc1nc(Cl)c(Cl)cc1Cl`, the compound was called inactive.

In the case of `Cc1cc(Cl)ccc1OCC(=O)O`, the compound was called inactive.

Turning to `CON(C)C(=O)Nc1ccc(Cl)c(Cl)c1`, the result was inactive.

As to `COc1ccc(C(c2ccc(OC)cc2)C(Cl)(Cl)Cl)cc1`, the AC50 was 98.2 µM (active).

Consider `CCNc1nc(Cl)nc(NCC)n1`, for which the call was inactive.

On to `CCCN(CCC)c1c([N+](=O)[O-])cc(S(N)(=O)=O)cc1[N+](=O)[O-]`, for which the AC50 is 128 µM (active) and 34.6 µM (active); the compound was classed as inactive.

With `CC(Oc1ccc(Cl)cc1Cl)C(=O)O` (centres undefined), the result was inactive.

Turning to `CN(C)C(=S)SSC(=S)N(C)C`, the AC50 was 0.0895 µM (active).

As to `CCON=C(CC)C1=C(O)CC(c2c(C)cc(C)cc2C)CC1=O` (centres undefined), the compound was called inactive.

As to `CS/C(C)=N/OC(=O)N(C)SN(C)C(=O)O/N=C(\C)SC`, the outcome was inactive.

Turning to `CCCCNC(=O)OCC#CI`, the compound was called inactive.

On to `C=CCC1=C(C)[C@@H](OC(=O)[C@@H]2[C@@H](C=C(C)C)C2(C)C)CC1=O`, for which the compound was classed as inactive.

Values taken from PubChem BioAssay (EPA / NIEHS).
